{"source": "ChEMBL document CHEMBL3988442", "about": "“University of Dundee, Small-Polar-MMV Screening Library” (2021)", "note": "The whole screen tested about 67,000 compounds, of which about 300 (0.45%) showed an effect of 50% or more. This is one part of a sample in which strong results are shown more often than they occur.", "data": [{"biological_target": "Polyketide synthase Pks13 (Mycobacterium tuberculosis (strain ATCC 25618 / H37Rv)) (UniProt I6X8D2)", "sequence (I6X8D2 whole entry)": "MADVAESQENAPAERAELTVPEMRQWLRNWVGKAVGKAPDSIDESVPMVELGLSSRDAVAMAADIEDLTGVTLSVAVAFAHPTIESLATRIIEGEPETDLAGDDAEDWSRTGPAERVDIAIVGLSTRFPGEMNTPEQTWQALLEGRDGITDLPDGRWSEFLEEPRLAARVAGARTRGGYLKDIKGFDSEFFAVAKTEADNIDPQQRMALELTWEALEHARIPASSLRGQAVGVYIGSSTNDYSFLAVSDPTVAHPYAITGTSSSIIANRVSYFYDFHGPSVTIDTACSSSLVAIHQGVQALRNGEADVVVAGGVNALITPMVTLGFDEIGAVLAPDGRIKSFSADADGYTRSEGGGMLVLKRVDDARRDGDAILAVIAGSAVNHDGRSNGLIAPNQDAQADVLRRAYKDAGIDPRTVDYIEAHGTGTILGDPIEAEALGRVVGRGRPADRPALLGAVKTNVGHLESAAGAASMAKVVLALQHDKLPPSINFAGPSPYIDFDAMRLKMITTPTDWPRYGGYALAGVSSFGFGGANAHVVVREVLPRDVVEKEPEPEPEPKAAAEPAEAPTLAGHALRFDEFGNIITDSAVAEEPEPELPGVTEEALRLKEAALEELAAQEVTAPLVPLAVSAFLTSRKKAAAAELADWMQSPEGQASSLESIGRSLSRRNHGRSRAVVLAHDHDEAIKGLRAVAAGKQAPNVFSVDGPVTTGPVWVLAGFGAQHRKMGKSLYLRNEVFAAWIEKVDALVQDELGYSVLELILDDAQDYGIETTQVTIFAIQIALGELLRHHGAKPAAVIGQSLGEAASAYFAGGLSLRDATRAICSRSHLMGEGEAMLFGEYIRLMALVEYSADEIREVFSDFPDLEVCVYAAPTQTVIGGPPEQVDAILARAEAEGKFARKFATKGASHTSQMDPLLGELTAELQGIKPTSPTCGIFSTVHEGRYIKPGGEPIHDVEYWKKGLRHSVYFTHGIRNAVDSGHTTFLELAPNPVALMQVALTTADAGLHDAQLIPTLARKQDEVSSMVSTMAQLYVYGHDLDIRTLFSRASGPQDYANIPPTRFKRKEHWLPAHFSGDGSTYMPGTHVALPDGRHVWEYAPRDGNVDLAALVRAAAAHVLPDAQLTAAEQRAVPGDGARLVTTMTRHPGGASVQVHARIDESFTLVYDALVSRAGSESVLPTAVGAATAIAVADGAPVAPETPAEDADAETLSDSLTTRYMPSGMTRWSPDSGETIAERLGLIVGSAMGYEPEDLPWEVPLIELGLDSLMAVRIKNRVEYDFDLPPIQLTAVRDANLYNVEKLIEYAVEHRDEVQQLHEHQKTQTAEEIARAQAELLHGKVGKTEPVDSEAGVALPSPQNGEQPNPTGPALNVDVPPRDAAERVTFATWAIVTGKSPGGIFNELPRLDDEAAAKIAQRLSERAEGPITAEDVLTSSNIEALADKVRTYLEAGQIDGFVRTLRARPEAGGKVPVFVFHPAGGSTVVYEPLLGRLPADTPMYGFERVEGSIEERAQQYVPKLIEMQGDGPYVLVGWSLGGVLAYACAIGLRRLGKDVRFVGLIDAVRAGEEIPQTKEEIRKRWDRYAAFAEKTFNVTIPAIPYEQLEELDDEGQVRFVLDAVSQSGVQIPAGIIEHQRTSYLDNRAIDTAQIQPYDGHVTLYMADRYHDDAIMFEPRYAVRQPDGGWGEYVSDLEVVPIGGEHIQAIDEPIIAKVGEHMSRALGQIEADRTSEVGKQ", "experiment": "Mycobacterium tuberculosis Polyketide synthase 13 Thioesterase (PKS13)", "assay_type": "functional", "parameters": "scale not given: in the data most compounds retested in dose-response had high values", "settings": "30 µM", "units": {"Percent Effect": "%"}, "values": [{"smiles": "O=C(c1ccco1)N1CCO[C@@H]2CN(c3ncc(F)cn3)CC[C@@H]2C1", "Percent Effect": -32.7}, {"smiles": "COC[C@H]1CNC(=O)[C@@H]2CCN(Cc3ccc(F)cc3)CC[C@H]12", "Percent Effect": -30.6}, {"smiles": "O=c1[nH]c2cc3c(cc2cc1CN1CCCC1c1ccccn1)CCC3", "note": "(stereo not given)", "Percent Effect": -17.3}, {"smiles": "O=C(c1ccncc1)N1C[C@@H]2CC[C@H](C1)N(S(=O)(=O)c1cccnc1)C2", "Percent Effect": -25.8}, {"smiles": "CCOCC(=O)N1C[C@@H]2CC[C@H](C1)N(Cc1ccccn1)C2=O", "Percent Effect": -4.9}, {"smiles": "CC(=O)NC(C)C(=O)Nc1ccc(OCc2cccc(F)c2)cc1C", "note": "(stereo not given)", "Percent Effect": -35.8}, {"smiles": "CN(CC(N)=O)C(=O)c1cc(Cl)c(Cl)n1C", "Percent Effect": -6.47}, {"smiles": "Cc1cc(CN2CC[C@H]3C(=O)N(c4ccsc4)CCO[C@H]3C2)no1", "Percent Effect": -5.2}, {"smiles": "CCN1C[C@H]2CCN(C(=O)NC3CCCC3)CC[C@H]2S1(=O)=O", "Percent Effect": -17.8}, {"smiles": "Cc1oc(-c2nc(C#N)c(NC3CC3)o2)cc1S(=O)(=O)N1CCCC1", "Percent Effect": -2.87}, {"smiles": "Nc1nccnc1CC1CCCN(Cc2ccnc3ccccc23)C1", "note": "(stereo not given)", "Percent Effect": 126}, {"smiles": "O=C1CO[C@H]2CN(C3CCOCC3)C[C@H]2N1Cc1ccncc1", "Percent Effect": -35.6}, {"smiles": "COC(=O)Cn1cccc(S(=O)(=O)N2CCC(C)CC2)c1=O", "Percent Effect": 50.5}, {"smiles": "O=C(NCc1cccc(F)c1)N1CCc2ncnc(NC3CC3)c2CC1", "Percent Effect": -9.48}, {"smiles": "NC(=O)CCSc1ccccc1NCc1ccc(Cl)s1", "Percent Effect": 75.8}, {"smiles": "CCCN1CCN(C(=O)c2ccc3ccccc3n2)[C@H]2CS(=O)(=O)C[C@H]21", "Percent Effect": 11.6}, {"smiles": "CC(C)c1nnc(NC(=O)CSCc2cc(=O)n3ccccc3n2)s1", "Percent Effect": -12.4}, {"smiles": "O=c1ccc2c(n1CC1CCOCC1)CCN(Cc1ccoc1)CC2", "Percent Effect": 52.6}, {"smiles": "CC(=O)N1[C@H](CN(C)C)C[C@@H]2CN(C(=O)c3cccc(F)c3)CC[C@@H]21", "Percent Effect": -7.05}, {"smiles": "Cc1nc(CCNC(=O)NC(C)c2ccc3c(c2)OCCO3)cs1", "note": "(stereo not given)", "Percent Effect": -9.04}, {"smiles": "CC(=O)c1ccc(N2CCCC(CO)(Cc3ccccc3F)C2)nc1", "note": "(stereo not given)", "Percent Effect": -9.09}, {"smiles": "COCCN(C)CC(=O)N1C[C@H]2CC[C@@H]1CN(C(=O)c1ccncc1)C2", "Percent Effect": -9.17}, {"smiles": "CCC(=O)NCC(=O)NCC(C)(C)c1cccc(Br)c1", "Percent Effect": 50.4}, {"smiles": "CNC(=O)c1cc2c(nc1NCC(C)C)CCN(c1ccncn1)CC2", "Percent Effect": 94.4}, {"smiles": "CCNS(=O)(=O)c1ccc(C)c(C(=O)N(C)Cc2ccccc2C)c1", "Percent Effect": -0.166}, {"smiles": "CCN1C(=O)C[C@@H]2[C@@H]1CCN2S(=O)(=O)c1ccc(OC)cc1", "Percent Effect": -42.1}, {"smiles": "CCOC1CC2(CCN(C(=O)Cc3ccccn3)CC2)C1", "Percent Effect": 58.6}, {"smiles": "O=C(NC1CC1)[C@@H]1C[C@@H]2CCN(Cc3ccoc3)C[C@@H]2O1", "Percent Effect": -9.29}, {"smiles": "Cc1cc(C(=O)N2C[C@@H]3OCCN(CCN4CCCC4)[C@@H]3C2)c(C)o1", "Percent Effect": -5.69}, {"smiles": "O=C(C1CC1)N1CC[C@H]2C(=O)N(c3ccsc3)CCO[C@H]2C1", "Percent Effect": -24.6}, {"smiles": "COc1cccc(C(O)CN2CCN(c3cccc(C)c3)CC2)c1", "note": "(stereo not given)", "Percent Effect": 0.857}, {"smiles": "CN(C)C(=O)c1cc(-c2cnc(N)nc2)nc2cc(F)ccc12", "Percent Effect": -19.1}, {"smiles": "Cc1ccc(N2CC[C@H]3O[C@H](C(=O)NCc4ccco4)CC[C@H]32)nn1", "Percent Effect": -3.57}, {"smiles": "COCC(=O)N1CCc2cccc(S(=O)(=O)N3CCOCC3)c2C1", "Percent Effect": -3.94}, {"smiles": "CCS(=O)(=O)N1CC[C@H]2O[C@H](c3nnc(C)o3)CC[C@H]21", "Percent Effect": -8.23}, {"smiles": "CCS(=O)(=O)N1C[C@H]2CN(Cc3ccc(OC)cc3)C(=O)[C@H]2C1", "Percent Effect": -7.48}, {"smiles": "CCOc1c(Br)cc(/C=C/c2ncc(C(=O)O)s2)cc1OC", "Percent Effect": -5.74}, {"smiles": "CCN1CCC(CNCc2c[nH]nc2C(C)(C)C)C1", "note": "(stereo not given)", "Percent Effect": -27.2}, {"smiles": "CC(=O)NCC1CCN(C(=O)NCc2ccc3c(c2)OCCO3)CC1", "Percent Effect": -0.159}, {"smiles": "CCc1nnc(CNc2ccc(CC(=O)N3CCSCC3)cc2)o1", "Percent Effect": 5.6}, {"smiles": "c1cncc(OC[C@@]23CCO[C@@H]2CCN(Cc2cccs2)C3)c1", "Percent Effect": 12.4}, {"smiles": "COCCN1C(=O)C[C@H]2[C@H]1CCN2Cc1cccc(C#N)c1", "Percent Effect": -24.2}, {"smiles": "CN(Cc1ccc(N2CCOCC2)cc1)Cc1noc(C(C)(C)C)n1", "Percent Effect": 21.8}, {"smiles": "NCC1[C@H]2CN(Cc3cccc(Cl)c3)C[C@@H]12", "note": "(stereo not given in full)", "Percent Effect": -29.5}, {"smiles": "CCOCCOCc1cccc(CNc2cncc(-n3cccn3)n2)c1", "Percent Effect": 53.8}, {"smiles": "CCN(C(=O)c1cnc(-c2ccc3c(c2)OCO3)s1)C1CC1", "Percent Effect": 28.9}, {"smiles": "Cn1ccnc1CN1CC[C@@H]2[C@@H](CCC(=O)N2CCc2c[nH]cn2)C1", "Percent Effect": -26.1}, {"smiles": "COCCN1CCCC2(CCN(c3ncnc(C)c3C)C2)C1=O", "note": "(stereo not given)", "Percent Effect": 6.43}, {"smiles": "Cn1ccc(C(=O)N2CCN(c3ncccn3)CC2)cc1=O", "Percent Effect": 11.1}, {"smiles": "CC(C)c1cc(N2CCC[C@H](N)C2)n2nccc2n1", "Percent Effect": -7.75}, {"smiles": "CCc1nc(C2CCCN2C(=O)c2nc(C)n3ccccc23)no1", "note": "(stereo not given)", "Percent Effect": 75.3}, {"smiles": "Fc1cnc(N2CC[C@@H](N3CCOCC3)[C@@H]2Cc2ccncc2)nc1", "Percent Effect": -11.8}, {"smiles": "Cc1cc(C)n(-c2cncc(NCCNC(=O)C3CCCC3)n2)n1", "Percent Effect": 40.3}, {"smiles": "CN(C)C(=O)c1cn[nH]c1C1(C)CCCN(Cc2ccccn2)C1", "note": "(stereo not given)", "Percent Effect": -25}, {"smiles": "CNC(=O)[C@H]1C[C@@H]2CN(Cc3csc(C)n3)C[C@@H]2N1S(C)(=O)=O", "Percent Effect": -33.5}, {"smiles": "CC(O)CN1CCC(CNCc2ccc(C(N)=O)cc2)CC1", "note": "(stereo not given)", "Percent Effect": -12.3}, {"smiles": "NC(=O)N1CCCN(CCc2nc(-c3cccc(Cl)c3)no2)CC1", "Percent Effect": 55.5}, {"smiles": "Cc1noc(C)c1CN1CC[C@H]2[C@H]1CCN2CC1CCOCC1", "Percent Effect": 10.3}, {"smiles": "O=C(Cn1ccc2cc(Br)ccc21)NC[C@@H]1CCCN2CCCC[C@H]12", "Percent Effect": -5.46}, {"smiles": "CS(=O)(=O)NC[C@]12COC[C@H]1CN(C(=O)CCc1ccccc1)C2", "Percent Effect": -0.91}, {"smiles": "CCNc1nc(-c2cccnc2)c(-c2ccnc(NCCO)n2)s1", "Percent Effect": 37.6}, {"smiles": "CNS(=O)(=O)c1csc(C(=O)N(C)Cc2ccccc2C)c1", "Percent Effect": 51.6}, {"smiles": "COC(=O)c1sc2cccc(F)c2c1CNC(=O)C1CCCO1", "note": "(stereo not given)", "Percent Effect": 1.86}, {"smiles": "Cc1ncc2c(n1)CN(CCCc1nc3ccccc3o1)CC2", "Percent Effect": 94.6}, {"smiles": "CN1CCO[C@H]2CN(S(=O)(=O)c3ccc(C#N)cc3)C[C@H]21", "Percent Effect": -7.61}, {"smiles": "O=C(c1cnco1)N1C[C@@H]2CC[C@H](Oc3ccccc3F)[C@@H]2C1", "Percent Effect": 6.58}, {"smiles": "CC(C)Nc1nc2c(cc1C(=O)NCC1CC1)CCN(S(C)(=O)=O)CC2", "Percent Effect": 85.6}, {"smiles": "CNC(=O)[C@H]1C[C@@H]2CN(S(=O)(=O)c3ccc(OC)cc3)C[C@@H]2N1C", "Percent Effect": -0.271}, {"smiles": "CC(C)NC(=O)N1CCCn2cnc(CN3CCCC3=O)c2C1", "Percent Effect": -40.2}, {"smiles": "CN(C)CC(=O)N1Cc2nc(C(=O)NCc3ccncc3)oc2C1", "Percent Effect": -7.86}]}]}
